Laboratory results from PubChem BioAssay AID588856 (National Center for Advancing Translational Sciences (NCATS), 2011).
Among all 410,000 compounds or so, about 3,100 (0.76%) were called active. Calls come from the whole dose curve; as a rule, active = well fitted cell-killing curve with a large enough effect; inactive = no such curve, though single readings can be large or run the other way. Shown is part of a subset that was picked to be rich in actives.

Experiment: qHTS for Inhibitors of TGF-b: Cytotox Counterscreen
Settings: HepG2 CAGA-GFP viability, ATP luminescence, 18 h; series mostly up to 46.1 µM; activity change, negative = cytotoxicity: at the top concentration
Outline: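 HepG2 CAGA-GFP cells (1000/well, DMEM with 1% FBS) received compound, then TGF-beta at 500 pg/mL final, and were incubated 18 hours at 37 degrees C. Viability was read by CellTiter-Glo luminescence. Media-only wells were set as complete cell-killing and DMSO as no toxicity.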
Potency is the fitted concentration of half-maximal effect.

Row | Compound | activity change, negative = cytotoxicity | Potency
1 | COc1cc(NC(=O)c2[nH]cnc2C(N)=O)cc(C(=O)Nc2cccc(C(F)(F)F)c2)c1 |  | 7.08 µM (active)
2 | CC(C)(C)c1ccc(S(=O)(=O)Nc2ccc(O)c(Sc3nc4ccccc4s3)c2)cc1 | -100% (inactive) | 
3 | COc1cc(/C=C/C(=O)OCC(=O)Nc2cccc(Oc3ccccc3)c2)ccc1O | 3.37% (inactive) | 
4 | O=C(CSc1nc2nccnc2c(=O)n1CCc1c[nH]c2ccccc12)Nc1ccccc1F | -24.6% (inactive) | 
5 | CCCCCCCNc1ccc(/C=C/c2ccnc3ccccc23)cc1 | -6.29% (inactive) | 
6 | CN(C)C1=NC[C@H](Cc2ccccc2)N1CCc1ccc(F)cc1 | -8.32% (inactive) | 
7 | COc1cccc(Cn2c(SCc3ccc(C(=O)N4CCC(C)CC4)cc3)nc3ccncc32)c1 | -26.2% (inactive) | 
8 | Cc1cccc(NC(=O)CCn2c(=O)oc3ccccc32)c1 | -6.99% (inactive) | 
9 | CC(C)(C)CN1C(=O)C(=O)NC[C@H]1Cc1cccc2ccccc12 | 3.08% (inactive) | 
10 | COc1cc(/C=N/O)cc(Br)c1OS(=O)(=O)c1ccc(C)cc1 |  | 12.6 µM (active)
11 | COc1cccc2sc(N(CCCN(C)C)C(=O)CCS(=O)(=O)c3ccccc3)nc12 |  | 3.55 µM (active)
12 | Cc1cccc(NC(=O)c2ccc(COc3ccccc3[N+](=O)[O-])o2)n1 | -26.2% (inactive) | 
13 | CCCn1nc(C(=O)NNC(=O)CSCC(=O)Nc2cc(C)on2)c2ccccc2c1=O |  | 11.2 µM (active)
14 | Cc1ccc(S(=O)(=O)CCC(=O)OCc2ccccc2)cc1 | 15.6% (inactive) | 
15 | CCS(=O)(=O)c1nc(S(=O)(=O)c2ccc(C)cc2)c(NCc2ccc(Cl)cc2)s1 | -1.56% (inactive) | 
16 | Cc1cccc(CS(=O)(=O)c2ncc(Cl)c(C(=O)Nc3ccc(F)cc3)n2)c1 |  | 10 µM (active)
17 | Cc1ccc(CN2CCC(CNC(=O)c3cnn(-c4ccccc4Cl)c3C3CCN(C(=O)OC(C)(C)C)CC3)CC2)cc1 |  | 17.8 µM (active)
18 | O=C(/C(=C/c1cccc(Cl)c1)c1nc2ccccc2[nH]1)c1ccccc1 |  | 2.82 µM (active)
19 | Cc1ccc(C)c(OCC(=O)Nc2sc3c(c2C#N)CCCC3)c1C | -5.1% (inactive) | 
20 | C=C1CCN(C(CC(C)C)C(=O)N2CCOCC2)S(=O)(=O)c2ccccc21 (stereo not drawn) | -22.3% (inactive) | 
21 | N#Cc1ccc[n+](CC(=O)c2ccc(F)cc2)c1 | 1.22% (inactive) | 
22 | COc1cccc(-c2cc3nc(NCCOc4ccccc4Cl)n(C)c(=O)c3s2)c1 | -25.5% (inactive) | 
23 | COc1ccc(-c2nn(CC(=O)Nc3ccccc3F)c3c2cnc2ccc(F)cc23)cc1 | 0.4% (inactive) | 
24 | COc1ccc(C(=O)NC(Cc2ccc(OC(=O)c3ccc(OC)cc3)cc2)C(=O)O)cc1 (stereo not drawn) | 7.01% (inactive) | 

Row | Compound | activity change, negative = cytotoxicity | Potency
25 | CCOc1cccc(C(=O)Nc2nnc(S(=O)(=O)N(C)c3ccc(C)cc3)s2)c1 | -6.76% (inactive) | 
26 | COc1ccc(N(CC(=O)Nc2cc(OC)cc(OC)c2)S(=O)(=O)c2c(C)n[nH]c2C)cc1 | -6.14% (inactive) | 
27 | Cc1sc2ncn(CC(=O)N3CCN(c4ccc(F)cc4)CC3)c(=O)c2c1S(=O)(=O)N1CCN(c2ncccn2)CC1 | -13.7% (inactive) | 
28 | CCCn1c(=N)n(CC(O)COc2ccccc2OC)c2ccccc21 (stereo not drawn) | -35.5% (inactive) | 
29 | CCc1ccc(NC(=O)c2cc3c(=O)n(Cc4cccnc4)ccc3nc2C)cc1 | -25.2% (inactive) | 
30 | Nc1ccccc1N | -29.9% (inactive) | 
31 | CC(C)(C)OC(=O)N1CCC(c2c(C(=O)NCc3ccccn3)cnn2-c2ccc(F)cc2)CC1 | -89.9% (inactive) | 
32 | CCCCC(CCCC)c1ccc(C=Nc2ccc(/C=C/c3ccnc4ccccc34)cc2)cc1 | -13.4% (inactive) | 
33 | O=C(Nc1cccc2cccnc12)C(F)(F)F | -32.1% (inactive) | 
34 | CCOCCn1ccc2c(OCC(=O)NCc3ccc(C)cc3)cccc2c1=O | -4% (inactive) | 
35 | CC1=C(C(=O)Nc2ccccc2)C(c2ccc(C)cc2)n2nc(SCc3ccccc3C)nc2N1 (stereo not drawn) | 9.49% (inactive) | 
36 | O=C1C2C(c3ccccc3)CC=CC2C(c2ccoc2)N1Cc1ccccc1 (stereo not drawn) | -20.3% (inactive) | 
37 | Cc1cccc(OCC(O)CN2CCN(S(=O)(=O)c3ccc(C)cc3C)CC2)c1 (stereo not drawn) | -7.87% (inactive) | 
38 | COc1ccccc1CNC(=O)c1cc(-c2cc(Cl)ccc2C)n[nH]1 | -28.1% (inactive) | 
39 | Cc1cc(N2CCN(c3cccc(C(F)(F)F)c3)CC2)n2nc(-c3ccccc3)nc2n1 | 1.82% (inactive) | 
40 | CN(C)c1ccc(/C=C2\C=Cc3ccccc32)cc1Br | -30.3% (inactive) | 
41 | CC1(C)C=Cc2c(ccc(C(=O)/C=C/c3ccccc3)c2O)O1 | -21.1% (inactive) | 
42 | Cc1ccc(-c2cc(C(F)(F)F)c(C#N)c(SCC(=O)Nc3ccccc3)n2)cc1 | -57.5% (inactive) | 
43 | COc1ccc(-c2cn3nc(N4CCC(C(=O)Nc5cccc(C)c5C)CC4)sc3n2)cc1 | -1.02% (inactive) | 
44 | Cc1cccc(N2CCN(C(=O)c3ccc(Nc4nc5ccccc5n5nnnc45)cc3)CC2)c1C | -1.95% (inactive) | 
45 | O=C(CCl)Nc1cccc(CP(=O)(c2ccccc2)c2ccccc2)c1 |  | 15.8 µM (active)
46 | CCCC(O)(CCC)C(=O)NN(C(=O)CCl)c1cccc(C)c1 |  | 20 µM (active)
47 | Cc1cc(C)c(NC(=O)Cn2c(SCC(=O)NCc3ccccc3)nc3ccccc32)c(C)c1 | 1.54% (inactive) | 
48 | O=c1cc2nc(-c3ccccc3)nc(SCCOc3ccc(Cl)cc3)n2[nH]1 | -2% (inactive) | 
